# Only a selection was taken, and hits are over-represented in it overall.
# ALOX12 inhib: 12-hLO (ALOX12) enzyme inhibition. Potency, µM (top dose mostly 57.1 µM), without a hit: at the top dose activity change, negative = inhibition, usual class: inhibitors. P18054. purified 12-hLO, xylenol orange hydroperoxide absorbance. 150,000 tested, 0.12% active; also: potency is read from the fitted curve at half-maximal effect; nearly all actives have a fitted effect of over 55% in size
#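 150 nM 12hLO, 25 mM Hepes pH 7.0 + 0.01% Triton X-100; cpd preinc 15 min RT; 40 uM arachidonic acid, 30 min RT; Fe-XO 30 min; A573/A405 ratio as read-out.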
# PNC assembly inh: inhibitors of perinucleolar compartment assembly | PC3M PTB-GFP, PNC prevalence imaging, 16 h; hits give low values | activity change (PNC), negative = inhibition, % at 10 µM | 140,000 tested, 3.1% active | AID 2417;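 active = readout at or below -70, meaning at least 70% loss of cells showing the perinucleolar compartment, a nuclear body marking cancer cells; inconclusive = readout between -30 and a set limit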;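 also: plate controls were DMSO wells for no effect and camptothecin positive control wells for full effect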
#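 Read-out is percentage of cells bearing a perinucleolar compartment, from automated 20x imaging of fixed, Hoechst-stained PC3M PTB-GFP cells. Cells were seeded 4 h, then exposed 16 h to compound (23 nl of library stock) in duplicate plates.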
# IMPase Li inh: IMPase inhibition in cells with lithium potentiation | 210,000 tested, 0.35% active | AID 1457 | Potency, µM (top dose mostly 59.4 µM), without a hit: top-dose activity, negative = IMPase inhibition, most hits filed as inhibitors | CHO-M1 cells, IP1 TR-FRET (IP-One), carbachol + lithium;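 also: IP1 builds up when IMPase is blocked and the TR-FRET signal falls; potency is read from the fitted curve at half-maximal effect; plate controls were basal vehicle for no effect and high inhibitor control for full effect; nearly all actives have a fitted effect of over 50% in size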
#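 Concentration–response in CHO-M1 cells, lithium-potentiated; 30 min at 37C. IP1 detected by competitive TR-FRET after 10 min lysis at RT. Hill-fitted AC50.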
# IMPase cell inh: membrane-permeable compound that blocks inositol monophosphatase. CHO-M1 cells, IP1 accumulation, HTRF TR-FRET ratio. inhibition (IP1 accumulation), % at 46.1 µM. 120,000 tested, under 10 active; active = well fitted curve in the direction sought with a large enough effect in the signal ratio, not every such curve was filed as active; inconclusive = small, poorly fitted or top-dose-only effect, or a change in a side signal; inactive = no such curve, though single readings can be large or run the other way; the % refers to the signal ratio;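 also: cells stimulated with carbachol in lithium chloride buffer; plate controls were DMSO basal wells for no effect and reference inhibitor wells for full effect; higher means more IMPase inhibition seen as more IP1 and lower FRET ratio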
# Target sequence (P97697 whole entry, looked up): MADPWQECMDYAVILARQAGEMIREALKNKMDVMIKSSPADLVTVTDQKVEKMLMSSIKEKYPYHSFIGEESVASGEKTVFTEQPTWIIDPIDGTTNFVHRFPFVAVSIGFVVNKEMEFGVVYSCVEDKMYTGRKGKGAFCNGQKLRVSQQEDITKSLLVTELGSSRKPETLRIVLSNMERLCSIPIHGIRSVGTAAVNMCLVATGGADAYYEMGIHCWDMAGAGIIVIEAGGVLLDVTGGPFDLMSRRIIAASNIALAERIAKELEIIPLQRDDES
#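 Measured: the HTRF emission ratio (665/620 nm) plus the 620 nm donor channel, each fitted to the Hill equation to give AC50. Cells were CHO-M1 given compounds up to 46 uM and a 30 min carbachol stimulation at 37C.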
# ALOX15B inhib: blocks human 15-lipoxygenase 2 activity. 110,000 tested, 0.56% active. purified 15hLO-2, xylenol orange hydroperoxide absorbance. O15296. Potency, µM (doses to about 57.1 µM), for the others: at the top dose activity change, negative = inhibition, most hits filed as inhibitors; also: potency is read from the fitted curve at half-maximal effect; nearly all actives have a fitted effect of over 60% in size
#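 Enzyme 50 nM, AA 45 uM, 25 mM Hepes pH 7.5 + 0.01% Triton X-100; cpd preinc 15 min RT, rxn 90 min RT; stop/detect with 200 uM XO + 300 uM Fe(II) in 50 mM H2SO4, 30 min; A573/A405.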
# The depositor's hits bear a star; u = inconclusive; x = no result shown; [ ] = dose if it differs, or a comment. Unless noted, calls follow the shape of the dose curve; as a rule, active = well fitted curve in the direction sought with a large enough effect; inconclusive = small, poorly fitted or top-dose-only effect, or another doubt; inactive = no such curve, though single readings can be large; an effect the other way counts as inactive or inconclusive. Unless noted, % is scaled to controls: 0 for no effect and ±100 for the full control effect.
SMILES,ALOX12 inhib,PNC assembly inh,IMPase Li inh,IMPase cell inh,ALOX15B inhib
Cc1ccccc1-n1c(-c2ccco2)n[nH]c1=S,0.1%,-113.8*,-9.9%,x,x
COCCNC(=O)c1ccccc1NC(=O)c1ccccc1N(C)S(=O)(=O)c1ccccc1,6.3%,24.8,27.7%[38.3 µM],-4.4,2.9%
COc1ccc(-c2nc3cnc(N(C)C)nc3n(CCc3ccccc3)c2=O)cc1,-4.7%,x,-8.0%,x,1.7%
CCN1/C(=C2\OC(=S)N(C)C2=O)Sc2ccccc21,2.2%,-18.8,11.2µM*,-7.2,-3.7%
FC(F)(F)c1ccc(Cl)c(NC(=S)NC2CC2)c1,2.4%,8.3,-4.2%,-1.1,x
COc1cc(C)c(S(=O)(=O)N2CCOCC2)cc1C,9.9%,-100.0*,-1.3%,1.8,x
CCOC(=O)c1ccc(NC(=O)C(Cc2ccccc2)NS(=O)(=O)c2ccc(Br)s2)cc1 (stereo not given),x,x,x,-1.9,x
c1ccc(-c2nc(-c3ccco3)cs2)nc1,-12.2%,-100.0*,-7.8%[38.3 µM],-1.8,-23.9%
CC(=O)N1CCN(c2ccc(NCc3ccc(C)cc3)cc2)CC1,17.8µM*,u,2.8%[38.3 µM],6.5,10µM*
CC(=O)N(C)c1nc(-c2ccc(Cl)cc2)cs1,-3.1%,42.2,2.4%[38.3 µM],3.9,0.9%
O=C(NNC(=O)c1cc(OCC(F)(F)F)ccc1OCC(F)(F)F)c1cccc(C(F)(F)F)c1,-0.6%,-84.2*,0.6%[38.3 µM],-1.2[1.84 µM],-7.2%[11.4 µM]
Cn1ncc(Cl)c1C(=O)Nc1ccncc1,3.2%,u,-4.8%,0.0[0.0738 µM],x
CCOc1ccc(-c2cc(C(=O)N/N=C/c3ccc(O)c(OC)c3)[nH]n2)cc1,2.0%,x,x,x,x
CC1=CC(=O)CC(C)(C)[C@]1(O)/C=C\C(C)=C\C(=O)O,-6.1%[11.4 µM],x,9.8%,x,-3.0%[11.4 µM]
Cc1cccc(-c2n[nH]c(=S)n2-c2ccccc2)c1[N+](=O)[O-],0.6%,-0.8,-1.2%,x,x
O=C(N/N=C/c1c(O)ccc2ccccc12)c1cccc(C(F)(F)F)c1,u,-93.0*,3.4%,x,x
Cc1ccc(NC(=O)CN2C(=O)S/C(=C/c3ccc(-c4cc(C(=O)O)ccc4C)o3)C2=O)cc1C,-25.5%,7.8,39.0%[38.3 µM],-1.4,20µM*
CC(C)(C)CC(=O)Nc1cccc(-c2cn3cccnc3n2)c1,x,x,1.8%,x,x
Cc1cccc(NS(=O)(=O)c2ccc(NC(=O)CN(c3cc([N+](=O)[O-])ccc3C)S(C)(=O)=O)cc2)c1,-7.9%,-113.4*,5.7%,x,x
CCc1ccc(CNc2ccc(N3CCN(C(C)=O)CC3)cc2)cc1,u,u,44.7%[38.3 µM],11.9,12.6µM*
COc1cc(/C=C2/C(=O)NN(c3cccc(F)c3)C2=O)ccc1OC(=O)c1ccco1,-4.2%,-80.6*,13.4%,1.6,x
CC(=O)OC1CC2C(C)(C)C(O)CC(O)[C@@]2(C)C2CC[C@@]3(C)C(=CC(=O)OC3c3ccoc3)[C@]12C (stereo not given in full),-3.5%,x,20.5%,x,-7.7%
O=C(c1cc(-c2ccncc2)nc2ccc(Br)cc12)N1CCN(c2ccccn2)CC1,-7.8%,52.7,-6.5%[38.3 µM],1.7,25.2%
COc1cc(/C=C2\SC(=S)N(Nc3ccccc3)C2=O)ccc1O,-26.3%,-14.5,12.6%,x,x
CCOC(=O)c1c(N)nn(C(=O)C(C)(C)C)c1-c1ccccc1,5.7%,9.9,44.7%[38.3 µM],4.7,-2.4%
SMILES,ALOX12 inhib,PNC assembly inh,IMPase Li inh,IMPase cell inh,ALOX15B inhib
CCNC(=O)NS(=O)(=O)c1cnccc1Nc1cccc(Cl)c1,-2.6%,-89.6*,-1.8%,x,x
O=C(CSc1nc2ccccc2c2nc3ccccc3n12)NCc1ccco1,1.8%,-83.2*,-14.3%,7.5,u
Cc1cc(C)c(S(=O)(=O)N2CCN(Cc3ccc4c(c3)OCO4)CC2)cc1C,x,x,x,-12.1,x
Cc1ccccc1OCC(=O)Nc1ccc(-c2nc3cc(Cl)cc(Cl)c3o2)cc1,x,x,x,-22.2,x
Oc1ccccc1C(Sc1nc2ccccc2s1)Sc1nc2ccccc2s1,-8.8%[11.4 µM],x,-6.5%,x,u
O=C(Cc1ccc(F)cc1)N/N=C/c1ccccn1,-5.2%,-113.0*,-2.8%,x,x
O=C(CSc1nc(-c2ccco2)cc(C(F)(F)F)n1)Nc1ccc(C(=O)N2CCOCC2)cc1,-2.7%,-100.0*,7.2%,-6.3,x
CCOC(=O)CNC(=O)/C=C/c1ccc2c(c1)OCO2,x,x,16.6%,x,x
COc1ccc(N/N=C(\C=N\O)C(=O)c2ccc(OC)cc2)cc1,-15.7%,-112.1*,35.3%[38.3 µM],13.5,u
O=C(NC(Cc1c[nH]c2ccccc12)C(=O)Nc1ccc(OC(F)(F)F)cc1)c1cccs1 (stereo not given),-0.3%,-113.0*,2.9%,x,x
COc1ccccc1C(c1nnnn1C(C)(C)C)N1CCCc2ccccc21 (stereo not given),-4.4%,u,-6.0%[38.3 µM],2.4,-8.1%
c1nc(NCCc2cnc[nH]2)c2[nH]cnc2n1,6.3%[11.4 µM],x,-8.2%,x,-3.6%[11.4 µM]
CCOc1cc(/C=C2\SC(=S)N(Nc3ccccc3)C2=O)ccc1O,u,-22.9,20.9%[38.3 µM],3.6,12.6µM*
O=C1C=C(NCc2ccc(Cl)cc2)CC(c2ccco2)C1 (stereo not given),-4.1%,16.2,-10.0%[38.3 µM],7.4,2.7%
CCCCC/C=C\C/C=C\C/C=C\CCCCCCC(=O)NCC(=O)O,8.9%,x,1.2%,x,x
CN(C)c1cccc(C(=O)NCc2ccc(Cl)cc2)c1,x,x,1.7%,x,x
COc1ccc(CCNC(c2ccc(F)cc2)c2nnc(-c3ccccc3Cl)o2)cc1OC (stereo not given),x,x,x,14.4,x
CC1(C)OC2CC3C4CC(F)C5=CC(=O)C=C[C@@]5(C)[C@@]4(F)C(O)C[C@@]3(C)[C@]2(C(=O)CO)O1 (stereo not given in full),-2.0%,x,-0.2%,x,-1.1%
CCn1c(SCC(=O)N2CCOCC2)nc2c(c1=O)SC(C)C2 (stereo not given),-1.8%,-100.0*,4.8%,-12.5,x
CCCOc1cc(C)c(S(=O)(=O)N2CCOCC2)cc1C,-7.0%,u,5.5%,x,x
CC1C/C(=C/c2cccs2)C(=O)/C(=C/c2cccs2)C1 (stereo not given),-4.5%,-113.4*,15.7%,x,x
Cc1ccc(/C=N/n2c(-c3ccco3)n[nH]c2=S)s1,0.1%,-112.6*,0.5%,-1.0,x
CCOc1ccccc1NC(=O)CSc1nnc(-c2ccccn2)n1Cc1ccco1,-7.8%,-81.8*,-4.4%[38.3 µM],u,-12.6%
NC(C(=O)O)c1cccc(O)c1 (stereo not given),x,x,-2.1%,x,x
Cc1cc(=O)oc(C)c1C(=O)OCC(=O)c1ccc(Br)cc1,-26.1%,-89.9*,17.3%,3.1,x
SMILES,ALOX12 inhib,PNC assembly inh,IMPase Li inh,IMPase cell inh,ALOX15B inhib
CCc1cccc(C)c1NC(=O)CSc1nnc(CCCOc2ccc(Cl)cc2Cl)n1C,-4.6%,-113.4*,10.1%,x,x
O=C(N/N=C/c1ccc(N2CCOCC2)o1)c1cccc(C(F)(F)F)c1,-2.2%,-100.0*,33.9%,-1.3,x
O=C(c1ccccc1)c1sc(N2CCCCCC2)nc1-c1ccccc1,2.5%,-16.6,14.5%[38.3 µM],3.5,9.8%
Cc1c(/C=N\NC(=O)C2COc3ccccc3O2)c2ccccc2n1C (stereo not given),2.2%,-110.8*,0.2%,6.3,x
Cc1cccn2cc(COc3ccc(-c4ccccc4)cc3)nc12,x,x,8.6%,x,x
O[C@@H]1[C@@H]2c3cc4c(cc3CN3CCC(=C[C@@H]1O)[C@H]23)OCO4,-0.9%[25.6 µM],x,5.9%,-7.5[20.6 µM],3.5%[25.6 µM]
CC1CCN(c2ccc(/C=N\Nc3nncn3N)cc2[N+](=O)[O-])CC1,-1.9%,-116.4*,2.9%,x,x
Brc1ccccc1OCCCN1CCOCC1,-1.3%,-100.0*,0.2%,8.2,x

# Screening data (PubChem)
